Compounds without any hit were thinned out: in the full panel of roughly 83,000, 20% have a hit.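 96-well plates, one dose, 48 hours. Percent growth reported; active if below 10.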 Values without a mark were called inactive. Calls of active or inactive are those of the source.
Legend:
Assay in all cases: NCI-60 one-dose screen, 48 h (100 = growth as untreated, 0 = no growth, -100 = all killed)
Details in all cases: 10 µM unless noted
HCT-15 colon = test system: HCT-15 colon
HT29 colon = test system: HT29 colon
SNB-75 CNS = test system: SNB-75 CNS
SNB-19 CNS = test system: SNB-19 CNS
U251 CNS = test system: U251 CNS
SK-MEL-5 melanoma = test system: SK-MEL-5 melanoma
UACC-62 melanoma = test system: UACC-62 melanoma
LOX IMVI melanoma = test system: LOX IMVI melanoma
SK-MEL-28 melanoma = test system: SK-MEL-28 melanoma
SK-MEL-2 melanoma = test system: SK-MEL-2 melanoma
EKVX NSCLC = test system: EKVX NSCLC
SN12C renal = test system: SN12C renal
UO-31 renal = test system: UO-31 renal
TK-10 renal = test system: TK-10 renal
ACHN renal = test system: ACHN renal
CAKI-1 renal = test system: CAKI-1 renal
A498 renal = test system: A498 renal
MOLT-4 leukemia = test system: MOLT-4 leukemia
CCRF-CEM leukemia = test system: CCRF-CEM leukemia

Structure (SMILES) | growth (HCT-15 colon) | growth (HT29 colon) | growth (SNB-75 CNS) | growth (SNB-19 CNS) | growth (U251 CNS) | growth (SK-MEL-5 melanoma) | growth (UACC-62 melanoma) | growth (LOX IMVI melanoma) | growth (SK-MEL-28 melanoma) | growth (SK-MEL-2 melanoma) | growth (EKVX NSCLC) [%] | growth (SN12C renal) | growth (UO-31 renal) | growth (TK-10 renal) | growth (ACHN renal) | growth (CAKI-1 renal) | growth (A498 renal) [%] | growth (MOLT-4 leukemia) | growth (CCRF-CEM leukemia)
O=C1/C(=C/c2ccc(Cl)cc2)SC(=S)N1CCc1ccc(O)cc1 | 99.7% | 117% | 71.4% | 98.9% | 101% | 97.1% | 78.5% | 65.1% | 101% | 99.7% | 93.8 | 80.2% | 54.6% | 80.5% | 99.1% | 81.3% | 87.6 | 54.3% | 
COc1ccc(C(=O)/C=C/c2cccnc2Nc2cc(OC)c(OC)c(OC)c2)cc1 | 18.1% | 15.1% | 21.2% | 36.3% | 13% | 43% | 50% | -26% (active) | 71.5% | 47.4% | 61.9 | 8.5% (active) | 51.1% | 44.9% | 16.4% | 32.2% |  | 2.59% (active) | -16.5% (active)
C(=C\c1nccc2c1[nH]c1ccccc12)/c1ccccc1 | 18.7% | 1.31% (active) | -20.1% (active) | 35% | 15.1% | 2.59% (active) | 39.3% | 25.5% | 49.6% | 37.4% | 38.3 | 46.2% | 13.2% | 34% | 35.6% | -8.56% (active) | 40.4 | 49.1% | 
CCCCC(=O)OCC1OC(n2cnc3c(=S)nc[nH]c32)C(OC(=O)CCCC)C1OC(=O)CCCC (stereo unspecified) | 33.1% | 27% | 51% | 64.2% | 70.1% | 23.3% | 7.37% (active) | 12.1% | 85.7% | 46.2% | 31.3 | 27.4% | 35% | 14.9% | 17.2% |  | 24.8 | 15.3% | 28.4%
Cc1ccccc1COc1ccc(-c2onc(C)c2-c2ccc(Cl)cc2)cc1 | 37.6% | 16.9% | 52.9% | 55.5% | 41.3% | 73.4% | 48.5% | 68% | 70.5% | 37.1% | 75.1 | 68.3% | 72.4% | 84.3% | 67% | 48.7% |  | 32.8% | 38.2%
COC(=O)[C@@H]1CCCN1C(=O)[C@@H]1CCCN1C(=O)[C@H](Cc1ccccc1)NC(=S)Nc1cc(C(F)(F)F)cc(C(F)(F)F)c1 | 76.4% | 74.7% | 73.8% | 33.3% | 7.88% (active) | 86.4% | 85.3% | 88.5% | 85.3% | -21.9% (active) | 75.7 | 95% | 75.5% | 85.1% | 72.2% | 72.3% |  | 50.1% | 53.4%
Cc1cc2nc3[nH]c4ccccc4c3nc2cc1C | 80.3% | 95.1% | 51.2% | 89.7% | 58.1% | 88.9% | 90.3% | 64.1% | 90% | 104% | 79.3 | 83.4% | 68.4% | 107% | 91.9% |  |  | 89.7% | 76.2%
COc1cc(C(=O)/C=C/c2cccnc2Nc2ccc(Cl)cc2)cc(OC)c1OC | -45.9% (active) | -55.1% (active) | -74.7% (active) | -80.5% (active) | -95.3% (active) | -86.8% (active) | -67% (active) | -65.5% (active) | -80.4% (active) | -65% (active) | 23.7 | -58.7% (active) | -99.3% (active) | -68.5% (active) | -97.1% (active) | -6.13% (active) |  | -6.63% (active) | -10.8% (active)
OC(COc1cccc2ccccc12)CN1CCN(c2ccccc2Cl)CC1 (stereo unspecified) | 99% | 85.7% | 86.7% | 83.4% | 97.8% | 90.7% | 93.9% | 92.6% | 112% | 44.6% | 102 | 105% | 85.1% | 100% | 102% |  | 90 | 107% | 
O=[N+]([O-])c1ccc2c(c1)Cc1cc(F)ccc1-2 | 97.1% | 95.6% | 92.1% | 92.5% | 93.1% | 86.4% | 85.2% | 103% | 107% | 126% | 68.7 | 99% | 88.8% | 96.8% | 103% | 96.4% |  |  | 81.9%
Cc1cc2nc(NC(=O)CN3CCN(CCN4C(=O)c5cccc6cccc(c56)C4=O)CC3)sc2cc1C | 81.1% | 51.8% | 77.8% | 75.3% | 73.2% | 77% | 83.8% | 77.9% | 106% | 107% | 82.1 | 72.9% | 68% | 95% | 85.1% | 88% |  | 45% | 71.5%
O=C(COc1ccc(/C=C2\CSc3ccccc3C2=O)cc1)Nc1nccs1 | 84.6% | 74.7% | 87.8% | 82.1% | 83% | 142% | 85.5% | -28.3% (active) | 124% | 83.5% | 129 |  | 75.7% | 85.5% | 104% | 87.5% | 159 | -30% (active) | -66.1% (active)
C=C(C)C(=O)Nc1ccc(NC(C)C)cc1 | 125% | 114% | 102% | 105% | 123% | 134% | 118% | 114% | 119% | 53.5% | 115 | 121% | 100% | 138% | 125% |  | 101 | 128% | 
COc1nc2c(c(=O)n1C)CN(Cc1ccccc1)C=N2 | 105% | 109% | 78% | 91.1% | 115% | 111% | 116% | 98.1% | 108% | 106% | 111 | 116% | 77.3% |  | 106% | 98.1% | 131 | 105% | 103%
N#Cc1c(N)n(CCNC(=O)c2ccccc2)c2nc3ccccc3nc12 | 111% | 104% | 116% | 119% | 115% | 132% | 103% | 113% | 123% | 90.3% | 123 | 120% | 89.4% | 102% | 118% | 115% |  | 44.7% | 133%
Nc1ccn(-c2ccc(Br)cc2)c(=O)n1 | 119% | 125% | 76.7% | 140% | 104% | 119% | 106% | 105% | 137% | 87.9% | 95.8 | 115% |  | 113% | 111% | 87.2% | 99.5 | 107% | -23.5% (active)
Oc1ccc(N=Cc2ccccc2O)cc1 | 120% | 99% | 89.1% | 93.1% | 83.3% | 92.3% | 96.8% | 104% | 127% | 141% | 103 | 102% | 77.3% | 101% | 88.3% |  | 112 |  | 79.5%
